Measured values published in PubChem BioAssay AID765 (NMMLSC, 2007).
Unmarked numbers belong to inactive results. Activity calls are given as the source filed them. No stated cut-off is given here; in the data, active means inhibition above about 31%; inactive means the rest.

Molecular target: N-formyl peptide receptor 2 (Homo sapiens) (UniProt P25090)
Test: human FPR2 ligand displacement single-point screen – cell-based, flow cytometry, single concentration (AID 765)
Details: FPRL1-expressing cells, fluorescent ligand binding inhibition, stronger effect = higher value; at 5.1 µM unless noted

N-formyl peptide receptor 2 (Homo sapiens), sequence (P25090 whole entry, looked up): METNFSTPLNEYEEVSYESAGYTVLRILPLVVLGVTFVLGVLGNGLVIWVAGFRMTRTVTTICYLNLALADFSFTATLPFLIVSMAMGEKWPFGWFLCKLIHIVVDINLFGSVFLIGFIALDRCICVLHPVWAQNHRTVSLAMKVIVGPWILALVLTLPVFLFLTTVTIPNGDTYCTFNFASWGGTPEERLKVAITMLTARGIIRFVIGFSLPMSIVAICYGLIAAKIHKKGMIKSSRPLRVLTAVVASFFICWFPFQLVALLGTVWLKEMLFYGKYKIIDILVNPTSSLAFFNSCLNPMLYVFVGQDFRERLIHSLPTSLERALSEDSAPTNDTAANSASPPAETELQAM

Row | Compound | inhibition
1 | CC(C)(C)OC(=O)N1CCN(c2nc(-c3ccccc3Cl)c3cc(Br)ccc3n2)CC1 | -9.1% [at 4.4 µM]
2 | CCOC(=O)N1CCN(c2nc(-c3cccc(OC)c3)cc(C(F)(F)F)n2)CC1 | -16.3% [at 5.4 µM]
3 | COc1ccc(-c2cn3cccnc3n2)cc1NC(=O)c1cccc(C(F)(F)F)c1 | 3.7% [at 5.4 µM]
4 | COc1ccc(-c2cn3cccnc3n2)cc1NC(=O)c1ccc(C(F)(F)F)cc1 | -3.6% [at 5.4 µM]
5 | CCOC(=O)N1CCN(c2nc(-c3ccc(OC)c(OC)c3)cc(C(F)(F)F)n2)CC1 | 36.1% (active)
6 | CCCC(CCC)C(=O)Nc1cc(-c2cn3cccnc3n2)ccc1OC | 19.4% [at 6.1 µM]
7 | CC(C)(C)OC(=O)N1CCN(c2nc(-c3ccccc3)c3cc([N+](=O)[O-])ccc3n2)CC1 | 14.7%
8 | CCOC(=O)N1CCN(c2nc(-c3ccccc3)c3cc(C)ccc3n2)CC1 | 3.4% [at 5.9 µM]
9 | Clc1cccc(-c2nc(N3CCN(c4ccccc4)CC3)nc3c2COc2ccccc2-3)c1 | -0.8% [at 4.9 µM]
10 | CC1(C)CC(=O)c2cnc(N3CCN(Cc4ccc5c(c4)OCO5)CC3)nc2C1 | -3.3% [at 5.6 µM]
11 | COc1ccc(-c2cn3cccnc3n2)cc1NC(=O)c1ccc(F)c(F)c1 | -13.5% [at 5.8 µM]
12 | CCN1CCN(c2nc(-c3ccc(Cl)cc3)cc(C(F)(F)F)n2)CC1 | -7.7% [at 6 µM]
